{"source": "PubChem BioAssay (NCATS)", "note": "Inconclusive results are not listed. Unmarked numbers belong to inactive results. The call rests on the fitted dose curve; in most records, active means well fitted curve in the direction sought with a large enough effect; inconclusive means small, poorly fitted or top-dose-only effect, or effect the other way, or another doubt; inactive means no such curve, though single readings can be large or run the other way.", "data": [{"test": "qHTS Assay for Identification of Small Molecule Agonists for NFkB Signaling Pathway. (AID 624478);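 further: compounds tested together with TNF alpha at its EC50 of 10 pM; 0% is about no effect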", "conditions": "NFkB pathway reporter cell assay, agonist mode, cells co-stimulated with 10 pM TNF alpha; series mostly up to 46.1 µM; activation: at the top concentration", "summary_of_the_method": "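ME-180 cervical carcinoma, stable NFkB-RE beta-lactamase reporter; 1000 cells/well, overnight attachment; cpd + TNF alpha 10 pM final, 5 h 37 C; LiveBLAzer 2 h RT; FRET 460/530 nm, ex 405 nm.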", "units": {"activation": "%"}, "values": [{"smiles": "CN(C)C1CCN(C(=O)c2ccc(NC(=O)Nc3nc(N4CCOCC4)nc(N4CCOCC4)n3)cc2)CC1", "activation": 3.28}, {"smiles": "CO[C@H]1C=CC=C(C)C(=O)NC2=CC(=O)C(NCCN(C)C)=C(C[C@@H](C)C[C@H](OC)[C@@H](O)[C@@H](C)C=C(C)[C@@H]1OC(N)=O)C2=O", "activation": 1.21}, {"smiles": "CCOC(CN1C(=O)[C@](CC(=O)Nc2ccc(C)cc2)(NC(=O)Nc2ccc(C)cc2)c2ccccc21)OCC", "activation": -1.17}, {"smiles": "O=c1cc(N2CCOCC2)oc2c(-c3cccc4c3sc3ccccc34)cccc12", "activation": 8.07}, {"smiles": "COc1cccc2c1CCCC2CCCN1CCN(C2CCCCC2)CC1", "note": "(centres undefined)", "activation": -0.0655}, {"smiles": "O=C(O)CCC1CCC(c2cc(F)ccc2F)(S(=O)(=O)c2ccc(Cl)cc2)CC1", "note": "(centres undefined)", "activation": -2.07}, {"smiles": "CC(C)(C)c1cc(C(=O)O)c(NC(=O)Nc2ccc3[nH]ncc3c2)s1", "activation": -0.827}, {"smiles": "O=C1C(Cl)=C(NCCN2CCOCC2)C(=O)c2ncccc21", "activation": 6.73}, {"smiles": "CN(C)Cc1ccc(-c2nc3cccc4c3n2CCNC4=O)cc1", "activation": -2.11}]}]}
